# Source: PubChem BioAssay AID1159580 (chemical genetic matrix, 2015)
# Values joined by “and” are separate entries in the source; they are usually repeats but may differ in a detail not shown here. Equal entries are not always repeated. Hit rate of the full screen: of about 5,500 compounds, about 2,000 (36%) were called active. Inconclusive results (about 18%) are left out. The list shows a part of the results. Unmarked numbers belong to inactive results. Rule as the data show it: active = normalized growth mostly below about 0.91 (no sharp cut-off); inconclusive = no clear call, values can overlap the other calls; inactive = mostly above about 0.92.
# Experiment: chemical genetic growth profiling, strain panel (AID 1159580);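 also: tested at 20 µM; growth read once vehicle control cultures reached saturation at 30 °C; 1 = growth at the plate median or of vehicle wells; lower values mean less growth of the strain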
# Settings: growth OD
smiles,measurement,setting,value
Cc1c(OCC(F)(F)F)ccnc1CS(=O)c1nc2ccccc2[nH]1 (stereo not given),normalized growth,"S. cerevisiae deletion strains, locus YJR075W, strain HOC1, hits give low values",0.948 and 0.981
same,normalized growth,"S. cerevisiae deletion strains, locus YKL009W, strain mrt4, hits give low values",0.991
same,normalized growth,"S. cerevisiae deletion strains, locus YKL068W, hits give low values",0.997
same,normalized growth,"S. cerevisiae deletion strains, locus YKL085W, strain MDH1 (second series), hits give low values",0.939
same,normalized growth,"S. cerevisiae deletion strains, locus YKL085W, strain MDH1, hits give low values",0.939
same,normalized growth,"S. cerevisiae deletion strains, locus YKL160W, strain elf1, hits give low values",1.01
same,normalized growth,"S. cerevisiae deletion strains, locus YKL190W, strain CNB1, hits give low values",0.987
same,normalized growth,"S. cerevisiae deletion strains, locus YKR001C, strain vps1, hits give low values",0.914
same,normalized growth,"S. cerevisiae deletion strains, locus YKR026C, strain gcn3, hits give low values",1
same,normalized growth,"S. cerevisiae deletion strains, locus YKR091W, strain srl3, hits give low values",1.01
same,normalized growth,"S. cerevisiae deletion strains, locus YLL001W, strain dnm1, hits give low values",1.01
same,normalized growth,"S. cerevisiae deletion strains, locus YLL026W, hits give low values",1.02
same,normalized growth,"S. cerevisiae deletion strains, locus YLL041C, strain sdh2, hits give low values",1.01
same,normalized growth,"S. cerevisiae deletion strains, locus YLR027C, strain aat2, hits give low values",1.01
same,normalized growth,"S. cerevisiae deletion strains, locus YLR039C, strain RIC1, hits give low values",0.985
same,normalized growth,"S. cerevisiae deletion strains, locus YLR058C, strain SHM2, hits give low values",0.966
same,normalized growth,"S. cerevisiae deletion strains, locus YLR102C, strain apc9, hits give low values",1
same,normalized growth,"S. cerevisiae deletion strains, locus YLR113W, strain HOG1, hits give low values",0.581 (active)
same,normalized growth,"S. cerevisiae deletion strains, locus YLR221C, strain rsa3, hits give low values",1
same,normalized growth,"S. cerevisiae deletion strains, locus YLR258W, strain gsy2, hits give low values",1.02
same,normalized growth,"S. cerevisiae deletion strains, locus YLR262C, strain YPT6 (second series), hits give low values",1.05
same,normalized growth,"S. cerevisiae deletion strains, locus YLR262C, strain YPT6, hits give low values",0.998
same,normalized growth,"S. cerevisiae deletion strains, locus YLR268W, strain sec22, hits give low values",0.826 (active)
same,normalized growth,"S. cerevisiae deletion strains, locus YLR320W, strain mms22, hits give low values",1.01
same,normalized growth,"S. cerevisiae deletion strains, locus YLR330W, strain CHS5, hits give low values",0.987
same,normalized growth,"S. cerevisiae deletion strains, locus YLR342W, strain FKS1 (second series), hits give low values",0.926
same,normalized growth,"S. cerevisiae deletion strains, locus YLR342W, strain FKS1, hits give low values",1.04
same,normalized growth,"S. cerevisiae deletion strains, locus YLR357W, strain rsc2, hits give low values",1.01
same,normalized growth,"S. cerevisiae deletion strains, locus YLR370C, strain arc18, hits give low values",1.02
same,normalized growth,"S. cerevisiae deletion strains, locus YLR371W, strain rom2, hits give low values",0.989
same,normalized growth,"S. cerevisiae deletion strains, locus YLR384C, strain iki3, hits give low values",1.02
same,normalized growth,"S. cerevisiae deletion strains, locus YLR418C, strain cdc73, hits give low values",0.828 (active)
same,normalized growth,"S. cerevisiae deletion strains, locus YML016C, strain PPZ1, hits give low values",0.979
same,normalized growth,"S. cerevisiae deletion strains, locus YML032C, strain rad52, hits give low values",0.93
same,normalized growth,"S. cerevisiae deletion strains, locus YML120C, strain ndi1, hits give low values",1.02
same,normalized growth,"S. cerevisiae deletion strains, locus YML124C, strain tub3, hits give low values",0.997
same,normalized growth,"S. cerevisiae deletion strains, locus YMR058W, strain fet3, hits give low values",1.01
same,normalized growth,"S. cerevisiae deletion strains, locus YMR078C, strain ctf18, hits give low values",0.989
same,normalized growth,"S. cerevisiae deletion strains, locus YMR125W, strain sto1, hits give low values",1.02
same,normalized growth,"S. cerevisiae deletion strains, locus YMR129W, hits give low values",1.02
same,normalized growth,"S. cerevisiae deletion strains, locus YMR205C, strain PFK2, hits give low values",1.04
same,normalized growth,"S. cerevisiae deletion strains, locus YMR223W, strain ubp8, hits give low values",0.981
same,normalized growth,"S. cerevisiae deletion strains, locus YMR231W, strain pep5, hits give low values",1.02
same,normalized growth,"S. cerevisiae deletion strains, locus YMR263W, strain SAP30, hits give low values",0.97 and 0.99
same,normalized growth,"S. cerevisiae deletion strains, locus YMR307W, strain GAS1, hits give low values",0.907
same,normalized growth,"S. cerevisiae deletion strains, locus YNL067W, strain RPL9B, hits give low values",0.958
same,normalized growth,"S. cerevisiae deletion strains, locus YNL071W, strain lat1, hits give low values",1.01
same,normalized growth,"S. cerevisiae deletion strains, locus YNL128W, strain TEP1, hits give low values",0.974
same,normalized growth,"S. cerevisiae deletion strains, locus YNL153C, strain GIM3, hits give low values",0.956
same,normalized growth,"S. cerevisiae deletion strains, locus YNL175C, strain NOP13, hits give low values",0.996
same,normalized growth,"S. cerevisiae deletion strains, locus YNL183C, strain NPR1, hits give low values",0.789 (active)
same,normalized growth,"S. cerevisiae deletion strains, locus YNL197C, strain WHI3, hits give low values",0.998
same,normalized growth,"S. cerevisiae deletion strains, locus YNL209W, strain ssb2, hits give low values",1.01
same,normalized growth,"S. cerevisiae deletion strains, locus YNL224C, strain SQS1, hits give low values",0.993
same,normalized growth,"S. cerevisiae deletion strains, locus YNL233W, strain BNI4, hits give low values",0.941
same,normalized growth,"S. cerevisiae deletion strains, locus YNL248C, strain rpa49, hits give low values",1.02
same,normalized growth,"S. cerevisiae deletion strains, locus YNL250W, strain rad50, hits give low values",0.902
same,normalized growth,"S. cerevisiae deletion strains, locus YNL271C, strain bni1, hits give low values",0.913 (active)
same,normalized growth,"S. cerevisiae deletion strains, locus YNL298W, strain CLA4, hits give low values",0.834 (active)
same,normalized growth,"S. cerevisiae deletion strains, locus YNL307C, strain MCK1, hits give low values",0.872 (active)
same,normalized growth,"S. cerevisiae deletion strains, locus YNL322C, strain KRE1 (second series), hits give low values",1.02
same,normalized growth,"S. cerevisiae deletion strains, locus YNL322C, strain KRE1, hits give low values",0.998
same,normalized growth,"S. cerevisiae deletion strains, locus YNR049C, strain mso1, hits give low values",1.01
same,normalized growth,"S. cerevisiae deletion strains, locus YNR052C, strain pop2, hits give low values",0.98
same,normalized growth,"S. cerevisiae deletion strains, locus YOL006C, strain TOP1, hits give low values",0.989
same,normalized growth,"S. cerevisiae deletion strains, locus YOL012C, strain htz1",0.898
same,normalized growth,"S. cerevisiae deletion strains, locus YOL147C, strain pex11, hits give low values",0.965
same,normalized growth,"S. cerevisiae deletion strains, locus YOR001W, strain rrp6, hits give low values",1.02
same,normalized growth,"S. cerevisiae deletion strains, locus YOR061W, strain CKA2, hits give low values",0.992
same,normalized growth,"S. cerevisiae deletion strains, locus YOR069W, strain VPS5, hits give low values",0.989
same,normalized growth,"S. cerevisiae deletion strains, locus YOR070C, strain gyp1, hits give low values",1.02
same,normalized growth,"S. cerevisiae deletion strains, locus YOR080W, strain dia2, hits give low values",1.01
same,normalized growth,"S. cerevisiae deletion strains, locus YOR083W, strain WHI5 (second series), hits give low values",0.966
same,normalized growth,"S. cerevisiae deletion strains, locus YOR083W, strain WHI5, hits give low values",1.01
same,normalized growth,"S. cerevisiae deletion strains, locus YOR106W, strain vam3, hits give low values",0.991
same,normalized growth,"S. cerevisiae deletion strains, locus YOR136W, strain idh2, hits give low values",0.979
same,normalized growth,"S. cerevisiae deletion strains, locus YOR144C, strain elg1, hits give low values",0.977
same,normalized growth,"S. cerevisiae deletion strains, locus YOR184W, strain ser1, hits give low values",0.881
same,normalized growth,"S. cerevisiae deletion strains, locus YOR231W, strain MKK1, hits give low values",0.91
same,normalized growth,"S. cerevisiae deletion strains, locus YOR265W, strain rbl2, hits give low values",1.02
same,normalized growth,"S. cerevisiae deletion strains, locus YOR270C, strain vph1, hits give low values",1.06
same,normalized growth,"S. cerevisiae deletion strains, locus YOR290C, strain snf2, hits give low values",1.01
same,normalized growth,"S. cerevisiae deletion strains, locus YOR316C, strain cot1, hits give low values",0.988
same,normalized growth,"S. cerevisiae deletion strains, locus YPL051W, strain arl3, hits give low values",0.993
same,normalized growth,"S. cerevisiae deletion strains, locus YPL055C, strain LGE1, hits give low values",0.955 and 0.953
same,normalized growth,"S. cerevisiae deletion strains, locus YPL078C, strain atp4, hits give low values",1.02
same,normalized growth,"S. cerevisiae deletion strains, locus YPL106C, strain sse1, hits give low values",1.01
same,normalized growth,"S. cerevisiae deletion strains, locus YPL240C, strain hsp82, hits give low values",1.02
same,normalized growth,"S. cerevisiae deletion strains, locus YPL241C, strain CIN2, hits give low values",1
same,normalized growth,"S. cerevisiae deletion strains, locus YPR119W, strain clb2, hits give low values",0.996
same,normalized growth,"S. cerevisiae deletion strains, locus YPR141C, strain kar3, hits give low values",1.01
same,normalized growth,"S. cerevisiae deletion strains, locus YPR163C, strain tif3, hits give low values",0.976
same,normalized growth,"S. cerevisiae deletion strains, locus YPR167C, strain met16, hits give low values",0.988
same,normalized growth,"S. cerevisiae deletion strains, strain wtn01, hits give low values",0.95
same,normalized growth,"S. cerevisiae strains, strain wild type, hits give low values",0.972
